Inconclusive results are not listed. Activity calls are given as the source filed them. The call rests on the fitted dose curve; in most records, active means well fitted curve in either direction with a large enough effect; inconclusive means small, poorly fitted or top-dose-only effect; inactive means flat fitted curve, though single readings scatter.

Sequence of Neuropeptide S receptor (Homo sapiens) (Q6W5P4 whole entry, looked up): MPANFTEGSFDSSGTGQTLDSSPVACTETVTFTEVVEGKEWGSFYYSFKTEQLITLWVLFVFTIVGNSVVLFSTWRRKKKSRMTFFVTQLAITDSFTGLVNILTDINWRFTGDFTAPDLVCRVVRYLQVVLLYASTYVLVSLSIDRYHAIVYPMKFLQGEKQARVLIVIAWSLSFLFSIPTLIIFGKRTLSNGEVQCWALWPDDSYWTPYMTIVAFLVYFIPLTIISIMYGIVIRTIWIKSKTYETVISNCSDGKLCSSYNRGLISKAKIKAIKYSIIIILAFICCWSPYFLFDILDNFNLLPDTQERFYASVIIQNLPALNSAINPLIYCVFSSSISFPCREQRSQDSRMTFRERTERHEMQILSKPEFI

The assay deals with Neuropeptide S receptor (Homo sapiens) (UniProt Q6W5P4). Nature of the assay: Confirmation Concentration-Response Assay for Antagonists of the Neuropeptide S Receptor: Robust Characterization of cAMP Signal Transduction. Particulars: CHO-NPSR cells, NPS-stimulated cAMP TR-FRET. The source says:
NIH Chemical Genomics Center [NCGC] NIH Molecular Libraries Probe Production centers Network [MLPCN] MLPCN Grant: X01-DA026210-01 Assay Submitter (PI): Heilig, Markus Alexander NCGC Assay Overview: Neuropeptide S receptor (NPSR), previously known as GPR154, is a recently de-orphanized G protein coupled receptor. Its endogenous ligand is the 20 amino acids peptide Neuropeptide S (NPS). […] NPS and its receptor are found in various tissues. Specifically they are highly expressed in brain areas that have been implicated in modulation of arousal, stress and anxiety. Central administration of NPS in mice produces an unusual profile of activity by inducing wakefulness and arousal, while at the same time suppressing anxiety. Therefore, NPSR may represent a novel drug target for the treatment of sleep and anxiety disorders. To identify NPSR antagonists, we developed a cell-based cAMP assay. NPS can stimulate the production of cAMP in Chinese hamster ovary cells stably expressing NPS receptor. This change in intracellular cAMP level can be detected by a homogeneous LANCE cAMP assay based on the TR-FRET (time resolved fluorescence resonance energy transfer) between a europium-labeled cAMP tracer complex and a cAMP-specific antibody labeled with Alexa Fluor 647. The europium-labeled cAMP tracer complex is formed by the tight interaction between Biotin-cAMP (b-cAMP) and streptavidin labeled with Europium-W8044 chelate (Eu-SA). Light pulse at 320 nm excites the europium of the cAMP tracer and the energy emitted is transferred to the Alexa molecule bound to the cAMP antibody, generating a TR-FRET signal at 665 nm. Residual energy from the europium will produce a light at 620 nm. The native unlabeled cAMP from cell lysates competes with the europium-cAMP tracer for antibody binding and reversely reduces the emission signal of Alexa by interrupting FRET between the two labeled molecules. Both emission signals from the FRET donor (620 nm) and the acceptor (665 nm) can be detected by a plate reader in the TRF mode. Expression of result in fluorescence ratio (665 nm/620 nm) helps to normalize differences due to cell density and reagent dispensing. This assay was successfully optimized to a 1536-well plate format. Select compounds from the primary screen (AID 1461) were chosen for confirmation based on potency, efficacy, SAR, and activity across other assays in PubChem and at NCGC. Other compounds are analogs of active compounds from the primary screen. This particular assay uses a high density of sampling across concentration-response space to establish more confidence estimates of potency.
NCGC Assay Protocol Summary: A Chinese hamster ovary (CHO) cell line stably expressing the NPS receptor (CHO-NPSR) was obtained from Dr. Heilig lab at NIAAA and maintained in F-12 Kaighn's media (Invitrogen, Carlsbad, CA, 21127) supplemented with 10 % FBS, 100 units/ml penicillin, 100 ug/ml streptomycin and 250 ug/ml geneticin at 37C, 5% CO2 in a humidified atmosphere. Before the assay, aliquots of cells were frozen and stored at -135C. The assay was performed in 1536-well format. Data are reported for both the ratio of the two emission wavelengths, and also for the component 'donor' channel, Em2=620. […] IC50 values were determined from concentration-response data modeled with the standard Hill equation. NPS 1536-well assay protocol: (1) Fresh or frozen CHO-NPSR cells were suspended in F-12 Kaighn's media supplemented with 10 % FBS, 100 units/ml penicillin and 100 ug/ml streptomycin. Cells were plated at 4 ul/well (1200 cells) to white, tissue culture treated 1536-well plates, and then cultured at 37C, 5 % CO2 for 16 to 30 hours. (2) Add 23 nl/well of compound in DMSO solution. The final titration for each compound was between 0.6 nM and 46 uM. […]
A general note: Time-resolved FRET reads energy transfer from a long-lived donor to a nearby acceptor.
Regarding `Cc1c(P(=S)(c2ccccc2)c2ccccc2)[n+]2ccccc2n1CCCc1ccccc1`, the Potency was 0.106 µM (active).

`Cc1c(P(=S)(c2ccccc2)c2ccccc2)[n+]2ccccc2n1CCCCc1ccccc1`: the Potency was 0.0011 µM (active).

For the compound `Cc1nc2ccccn2c1P(=S)(c1ccccc1)c1ccccc1`, the Potency was 17.7 µM (active).

For `Cc1c(P(=S)(c2ccccc2)c2ccccc2)[n+]2ccccc2n1C`, the Potency was 1.67 µM (active).

Turning to `Cc1c(P(=S)(c2ccccc2)c2ccccc2)[n+]2ccccc2n1CCc1ccccc1`, the Potency is 2.1 µM (active).

For `Cc1c(P(=S)(c2ccccc2)c2ccccc2)[n+]2ccccc2n1CCCCCc1ccccc1`, the Potency is 0.705 µM (active).

For the compound `Cc1c(P(=S)(c2ccccc2)c2ccccc2)[n+]2ccccc2n1Cc1ccccc1`, the Potency was 1.25 µM (active).

With `Cc1c(P(=S)(c2ccccc2)c2ccccc2)[n+]2ccccc2n1C/C=C/c1ccccc1`, the Potency was 0.0445 µM (active).
